Reference: PubChem BioAssay (EPA / NIEHS)
Results filed as inconclusive are left out. The source made the active and inactive calls. The calls were made as follows, unless noted: active = hit-call score of the fitted dose curve at least 0.9, where 1 is the maximum; inactive = score below 0.9.

Legend:
[1] = target: human RAR-related Orphan Receptor beta (RORb), RORB (gene 6096) (UniProt Q92753); assay: ATG_RORb_TRANS: Attagene TRANS-FACTORIAL HepG2 Assay for human RAR-related Orphan Receptor beta (RORb) (AID 2283010; active = hit-call score of the fitted dose curve at least 0.9, where 1 is the maximum)
Sequence of human RAR-related Orphan Receptor beta (RORb), RORB (gene 6096) (Q92753 whole entry, looked up, the tested form may be a part): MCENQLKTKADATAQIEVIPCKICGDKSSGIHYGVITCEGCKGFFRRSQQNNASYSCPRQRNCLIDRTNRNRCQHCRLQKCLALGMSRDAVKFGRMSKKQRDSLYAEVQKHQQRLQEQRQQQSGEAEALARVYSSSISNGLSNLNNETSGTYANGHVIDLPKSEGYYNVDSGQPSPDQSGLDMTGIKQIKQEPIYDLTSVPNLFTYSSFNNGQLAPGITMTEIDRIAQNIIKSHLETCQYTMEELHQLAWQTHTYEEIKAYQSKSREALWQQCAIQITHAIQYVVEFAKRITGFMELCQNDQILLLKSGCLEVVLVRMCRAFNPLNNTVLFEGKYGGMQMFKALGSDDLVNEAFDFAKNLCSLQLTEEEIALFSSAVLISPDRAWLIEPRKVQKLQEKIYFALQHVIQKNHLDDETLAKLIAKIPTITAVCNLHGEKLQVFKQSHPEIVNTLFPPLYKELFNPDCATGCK
Method in brief: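 Transfect HepG2 with multiple GAL4-UAS reporter transcription units; dose chemicals for 24 h; isolate RNA, reverse-transcribe and PCR-amplify reporter sequences; label, digest and resolve fragments by capillary electrophoresis; fit increases relative to DMSO.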

[2] = target: human RAR-related Orphan Receptor gamma (RORg), RORC (gene 6097) (UniProt P51449); assay: ATG_RORg_TRANS: Attagene TRANS-FACTORIAL HepG2 Assay for human RAR-related Orphan Receptor gamma (RORg) (AID 2283011; active = hit-call score of the fitted dose curve at least 0.9, where 1 is the maximum)
Sequence of human RAR-related Orphan Receptor gamma (RORg), RORC (gene 6097) (P51449 whole entry, looked up, the tested form may be a part): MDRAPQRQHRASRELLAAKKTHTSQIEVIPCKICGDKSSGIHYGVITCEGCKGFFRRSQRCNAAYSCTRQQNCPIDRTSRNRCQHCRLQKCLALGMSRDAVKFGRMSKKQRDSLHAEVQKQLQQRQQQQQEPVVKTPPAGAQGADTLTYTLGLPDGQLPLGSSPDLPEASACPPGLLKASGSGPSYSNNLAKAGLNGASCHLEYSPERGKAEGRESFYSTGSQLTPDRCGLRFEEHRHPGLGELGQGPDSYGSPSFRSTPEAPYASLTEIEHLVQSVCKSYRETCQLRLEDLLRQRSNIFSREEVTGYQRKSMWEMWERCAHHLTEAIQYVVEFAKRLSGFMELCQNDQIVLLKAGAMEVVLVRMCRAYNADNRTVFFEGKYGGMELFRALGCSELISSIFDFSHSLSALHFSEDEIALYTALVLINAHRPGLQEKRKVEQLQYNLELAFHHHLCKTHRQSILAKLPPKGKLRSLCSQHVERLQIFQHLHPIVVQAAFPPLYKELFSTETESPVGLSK
Method in brief: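 First, HepG2 liver cells were transfected with GAL4-UAS-driven reporter constructs and the RORg-Gal4 fusion. Next, they were treated with chemical for 24 h. Finally, reporter mRNA was quantified by RT-PCR and capillary electrophoresis, with upward activity fitted against DMSO.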

[3] = target: Retinoic acid receptor RXR-alpha (Homo sapiens) (UniProt P19793); assay: ATG_RXRa_TRANS: Attagene TRANS-FACTORIAL HepG2 Assay for human Retinoid X Receptor alpha (RXRa) (AID 2283012; active = hit-call score of the fitted dose curve at least 0.9, where 1 is the maximum)
Sequence of Retinoic acid receptor RXR-alpha (Homo sapiens) (P19793 whole entry, looked up, the tested form may be a part): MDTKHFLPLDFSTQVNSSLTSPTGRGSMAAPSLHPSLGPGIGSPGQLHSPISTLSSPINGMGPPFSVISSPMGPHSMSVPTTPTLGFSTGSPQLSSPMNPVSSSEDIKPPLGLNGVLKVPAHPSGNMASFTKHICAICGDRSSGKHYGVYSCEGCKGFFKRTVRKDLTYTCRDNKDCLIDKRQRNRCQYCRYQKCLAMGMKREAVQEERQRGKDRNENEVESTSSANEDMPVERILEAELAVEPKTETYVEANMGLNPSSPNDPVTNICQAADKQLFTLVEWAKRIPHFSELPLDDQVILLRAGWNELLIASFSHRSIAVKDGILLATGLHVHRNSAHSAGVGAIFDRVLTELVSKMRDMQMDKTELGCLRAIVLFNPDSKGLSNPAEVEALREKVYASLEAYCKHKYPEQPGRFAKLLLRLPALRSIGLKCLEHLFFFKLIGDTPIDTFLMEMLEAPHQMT
Method in brief: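 Measures exogenous chimeric NR-GAL4 activity in transfected HepG2 liver cells after 24 h of dosing. Induced reporter mRNA was detected by RT-PCR with capillary electrophoresis, and gain of signal was analysed against DMSO.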

[4] = target: human Retinoid X Receptor beta (RXRb), RXRB (gene 6257) (UniProt P28702); assay: ATG_RXRb_TRANS: Attagene TRANS-FACTORIAL HepG2 Assay for human Retinoid X Receptor beta (RXRb) (AID 2283013; active = hit-call score of the fitted dose curve at least 0.9, where 1 is the maximum)
Sequence of human Retinoid X Receptor beta (RXRb), RXRB (gene 6257) (P28702 whole entry, looked up, the tested form may be a part): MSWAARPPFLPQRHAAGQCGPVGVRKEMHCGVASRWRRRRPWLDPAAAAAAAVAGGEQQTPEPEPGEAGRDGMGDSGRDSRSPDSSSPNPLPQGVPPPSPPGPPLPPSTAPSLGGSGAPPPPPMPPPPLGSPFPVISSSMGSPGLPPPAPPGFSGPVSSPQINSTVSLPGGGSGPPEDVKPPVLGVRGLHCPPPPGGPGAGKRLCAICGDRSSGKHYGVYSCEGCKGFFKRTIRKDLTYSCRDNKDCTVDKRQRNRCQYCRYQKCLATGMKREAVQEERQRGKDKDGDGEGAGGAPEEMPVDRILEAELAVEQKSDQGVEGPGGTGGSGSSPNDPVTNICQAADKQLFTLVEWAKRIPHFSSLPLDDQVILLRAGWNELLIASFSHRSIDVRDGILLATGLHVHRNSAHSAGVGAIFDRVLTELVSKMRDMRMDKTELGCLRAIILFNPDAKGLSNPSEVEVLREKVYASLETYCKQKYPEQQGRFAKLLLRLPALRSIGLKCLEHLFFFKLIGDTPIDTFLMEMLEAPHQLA
Method in brief: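 Chimeric receptor-Gal4 activity was assessed in transiently transfected human HepG2 cells after 24 h exposure. Transcripts from GAL4-UAS reporters were quantified by fluorescent RT-PCR and capillary electrophoresis, with DMSO as negative control and baseline.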

[5] = target: human Thyroid Receptor alpha (THRa1), THRA (gene 7067) (UniProt P10827); assay: ATG_THRa1_TRANS: Attagene TRANS-FACTORIAL HepG2 Assay for human Thyroid Receptor alpha (THRa1) (AID 2283014; active = hit-call score of the fitted dose curve at least 0.9, where 1 is the maximum)
Sequence of human Thyroid Receptor alpha (THRa1), THRA (gene 7067) (P10827 whole entry, looked up, the tested form may be a part): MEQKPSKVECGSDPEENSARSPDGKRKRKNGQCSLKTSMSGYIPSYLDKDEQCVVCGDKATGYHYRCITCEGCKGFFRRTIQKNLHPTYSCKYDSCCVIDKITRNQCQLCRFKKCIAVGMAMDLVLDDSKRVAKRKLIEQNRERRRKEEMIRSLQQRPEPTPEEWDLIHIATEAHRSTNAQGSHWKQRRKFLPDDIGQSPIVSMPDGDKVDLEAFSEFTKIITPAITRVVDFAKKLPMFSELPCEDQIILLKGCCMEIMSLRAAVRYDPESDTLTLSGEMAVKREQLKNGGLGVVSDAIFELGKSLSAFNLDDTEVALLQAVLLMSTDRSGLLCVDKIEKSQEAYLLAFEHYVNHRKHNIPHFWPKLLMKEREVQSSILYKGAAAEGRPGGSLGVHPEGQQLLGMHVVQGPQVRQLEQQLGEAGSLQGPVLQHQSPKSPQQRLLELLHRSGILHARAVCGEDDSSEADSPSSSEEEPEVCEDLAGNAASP
Method in brief: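 Reporter transcript induction, read by capillary electrophoresis of 6-FAM-labelled RT-PCR products, reflects activity of a transfected THRa1-Gal4 fusion in HepG2 liver cells. Cells were dosed for 24 h; activity was fitted in the positive direction against DMSO.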

[6] = read-out: E-selectin (Homo sapiens) (UniProt P16581); assay: BSK_3C_Eselectin: BioMAP Diversity Plus: 3C Assay for Eselectin Biomarker Activity (AID 2283015); details: primary human endothelial cells (HUVEC); actives raise or lower the signal
Method in brief: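 ELISA read-out of E-selectin on endothelial monolayers after 24 h chemical treatment. Human umbilical vein primary cells served as the system, with DMSO defining baseline activity for bidirectional fitting.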

[7] = read-out: Interleukin-1 alpha (IL1a), IL1A (gene 3552); assay: BSK_BE3C_IL1a: BioMAP Diversity Plus: BE3C Assay for Interleukin-1 alpha (IL1a) Biomarker Activity (AID 2283016); details: primary human bronchial epithelial cells; actives raise or lower the signal
Method in brief: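 Signal from IL-1a ELISA, taken 24 h after chemical dosing of human bronchial epithelial cells, is compared with DMSO as baseline using bidirectional curve fitting.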

[8] = read-out: Monocyte Chemoattractant Protein-1 (MCP1), CCL2 (gene 6347); assay: BSK_3C_MCP1: BioMAP Diversity Plus: 3C Assay for Monocyte Chemoattractant Protein-1 (MCP1) Biomarker Activity (AID 2283017); details: primary human endothelial cells (HUVEC); actives raise or lower the signal
Method in brief: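 ELISA read-out of MCP-1 from human umbilical vein endothelial cell cultures harvested 24 h post-dosing. Gain or loss of signal was fitted relative to DMSO.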

[9] = read-out: Monocyte Chemoattractant Protein-1 (MCP1), CCL2 (gene 6347); assay: BSK_4H_MCP1: BioMAP Diversity Plus: 4H Assay for Monocyte Chemoattractant Protein-1 (MCP1) Biomarker Activity (AID 2283018); details: primary human endothelial cells (HUVEC); actives raise or lower the signal
Method in brief: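 Endothelial cells from umbilical vein were treated with test chemical, then after 24 h MCP-1 levels were quantified by ELISA; endpoint values came from bidirectional fitting with DMSO as baseline of activity.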

[10] = read-out: Human Leukocyte Antigen - DR isotype (HLADR), HLA-DRA (gene 3122); assay: BSK_3C_HLADR: BioMAP Diversity Plus: 3C Assay for Human Leukocyte Antigen - DR isotype (HLADR) Biomarker Activity (AID 2283019); details: primary human endothelial cells (HUVEC); actives raise or lower the signal
Method in brief: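 ELISA readout of surface HLA-DR on human umbilical vein endothelium, taken 24 h after chemical treatment. Gain- and loss-of-signal were both fitted relative to DMSO.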

[11] = read-out: Interleukin-8 (IL8), CXCL8 (gene 3576); assay: BSK_3C_IL8: BioMAP Diversity Plus: 3C Assay for Interleukin-8 (IL8) Biomarker Activity (AID 2283020); details: primary human endothelial cells (HUVEC); actives raise or lower the signal
Method in brief: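 Endothelial primary cells of human umbilical vein origin are dosed with chemical; after 24 h the IL-8 biomarker is measured by ELISA, and concentration–response is fitted in both directions versus DMSO.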

[12] = read-out: Monokine induced gamma interferon (MIG), CXCL9 (gene 4283); assay: BSK_3C_MIG: BioMAP Diversity Plus: 3C Assay for Monokine induced gamma interferon (MIG) Biomarker Activity (AID 2283021); details: primary human endothelial cells (HUVEC); actives raise or lower the signal;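 as to AC50: MIG protein level measured by immunoassay in the treated endothelial cultures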
Method in brief: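 Endothelial primary cells (human umbilical vein) are dosed with test chemical in the 3C system. MIG levels are measured by ELISA at 24 h and fitted in both directions relative to DMSO.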

[13] = target: human Vitamin D Receptor (VDR), VDR (gene 7421) (UniProt P11473); assay: ATG_VDR_TRANS: Attagene TRANS-FACTORIAL HepG2 Assay for human Vitamin D Receptor (VDR) (AID 2283022; active = hit-call score of the fitted dose curve at least 0.9, where 1 is the maximum)
Sequence of human Vitamin D Receptor (VDR), VDR (gene 7421) (P11473 whole entry, looked up, the tested form may be a part): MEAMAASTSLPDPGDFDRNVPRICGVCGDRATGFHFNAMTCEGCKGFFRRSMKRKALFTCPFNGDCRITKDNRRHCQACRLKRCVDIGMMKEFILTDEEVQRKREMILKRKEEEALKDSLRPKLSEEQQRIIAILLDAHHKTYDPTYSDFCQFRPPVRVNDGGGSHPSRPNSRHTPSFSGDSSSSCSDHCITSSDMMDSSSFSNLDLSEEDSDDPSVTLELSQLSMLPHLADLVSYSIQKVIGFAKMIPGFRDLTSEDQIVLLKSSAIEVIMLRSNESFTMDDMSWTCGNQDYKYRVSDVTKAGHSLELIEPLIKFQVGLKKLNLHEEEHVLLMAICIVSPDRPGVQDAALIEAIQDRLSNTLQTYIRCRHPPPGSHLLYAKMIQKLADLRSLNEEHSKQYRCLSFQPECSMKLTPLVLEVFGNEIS
Method in brief: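 Steps: transfect HepG2 with GAL4-UAS-driven reporter constructs; dose compounds 24 h; isolate RNA, reverse-transcribe, PCR-amplify with 6-FAM-labelled primer extension and HpaI digestion; quantify fragments by capillary electrophoresis relative to DMSO.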

[14] = BSK_3C_SRB: Viability Assessment in the BioMAP Diversity Plus: 3C Assay (AID 2283023); details: primary human endothelial cells (HUVEC);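 also: fitted both ways against DMSO so a hit may be signal rise or drop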
Method in brief: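 Absorbance at 560 nm of sulforhodamine B-stained (0.1%) total protein served as a cytotoxicity readout in human umbilical vein endothelial cells, 24 h after chemical treatment. Signal was fitted bidirectionally relative to DMSO.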

[15] = read-out: Matrix Metallopeptidase 1 (MMP1), MMP1 (gene 4312); assay: BSK_BE3C_MMP1: BioMAP Diversity Plus: BE3C Assay for Matrix Metallopeptidase 1 (MMP1) Biomarker Activity (AID 2283024); details: primary human bronchial epithelial cells; actives raise or lower the signal
Method in brief: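 MMP1 signal, measured by ELISA after a 24 h chemical exposure of human primary bronchial epithelial cells, is analysed with bidirectional fitting using DMSO as negative control.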

[16] = BSK_3C_Vis: BioMAP Diversity Plus: 3C Assay for Morphology Visualization (AID 2283025); details: primary human endothelial cells (HUVEC);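 also: fitted both ways so gain or loss versus DMSO counts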
Method in brief: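 Morphology read by light microscopy serves as a background control for the multiplexed 3C assay in human umbilical vein endothelial cells, taken 24 h after dosing, with DMSO as the negative control and bidirectional curve fitting.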

[17] = read-out: Pselectin, SELP (gene 6403); assay: BSK_4H_Pselectin: BioMAP Diversity Plus: 4H Assay for Pselectin Biomarker Activity (AID 2283026); details: primary human endothelial cells (HUVEC); actives raise or lower the signal
Method in brief: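 Endothelial primary cells (human umbilical vein) are dosed, incubated 24 h, and assayed for surface P-selectin by ELISA; responses in either direction are fitted relative to the DMSO negative control.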

[18] = BSK_4H_SRB: Viability Assessment in the BioMAP Diversity Plus: 4H Assay (AID 2283027); details: primary human endothelial cells (HUVEC);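 also: cells exposed to compound for 24 h before staining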;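 as to AC50: curves fitted both ways versus DMSO so AC50 may be loss or gain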
Method in brief: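 Cytotoxicity read-out in primary human endothelial cells: after 24 h compound exposure, cells were TCA-fixed (10%), stained with 0.1% SRB and absorbance taken at 560 nm. Values fitted in both directions relative to DMSO.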

[19] = BSK_BE3C_SRB: Viability Assessment in the BioMAP Diversity Plus: BE3C Assay (AID 2283028); details: primary human bronchial epithelial cells
Method in brief: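 Cells (human bronchial epithelial, primary) are treated with chemicals, and after 24 h the parallel cultures are fixed in 10% TCA. These are then stained with 0.1% SRB and read at 560 nm. Gain or loss of signal is fitted relative to DMSO.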

[20] = read-out: Thrombomodulin, THBD (gene 7056); assay: BSK_3C_Thrombomodulin: BioMAP Diversity Plus: 3C Assay for Thrombomodulin Biomarker Activity (AID 2283029); details: primary human endothelial cells (HUVEC); actives raise or lower the signal
Method in brief: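 Endothelial cells from umbilical vein are dosed with test chemical and incubated 24 h. Thrombomodulin is then quantified by ELISA, with DMSO serving as negative control and activity baseline.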

Measured: AC50

Sequence of E-selectin (Homo sapiens) (P16581 whole entry, looked up): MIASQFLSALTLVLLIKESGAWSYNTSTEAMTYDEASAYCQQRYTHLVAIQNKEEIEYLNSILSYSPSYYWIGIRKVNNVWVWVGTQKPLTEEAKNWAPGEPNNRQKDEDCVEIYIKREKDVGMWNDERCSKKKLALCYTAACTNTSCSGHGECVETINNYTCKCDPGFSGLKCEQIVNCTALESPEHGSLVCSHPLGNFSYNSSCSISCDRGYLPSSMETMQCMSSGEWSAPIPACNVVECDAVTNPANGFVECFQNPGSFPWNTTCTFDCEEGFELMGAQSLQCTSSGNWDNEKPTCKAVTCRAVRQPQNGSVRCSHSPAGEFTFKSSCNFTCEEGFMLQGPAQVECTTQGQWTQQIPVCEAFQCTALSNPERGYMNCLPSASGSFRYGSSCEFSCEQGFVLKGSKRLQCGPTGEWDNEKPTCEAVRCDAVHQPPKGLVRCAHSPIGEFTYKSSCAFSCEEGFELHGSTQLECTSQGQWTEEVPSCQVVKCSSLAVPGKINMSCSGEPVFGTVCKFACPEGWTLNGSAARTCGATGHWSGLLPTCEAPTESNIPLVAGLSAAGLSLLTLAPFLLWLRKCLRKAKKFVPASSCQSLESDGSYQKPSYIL

CC(C)=CC1C(C(=O)OCN2C(=O)C3=C(CCCC3)C2=O)C1(C)C (stereo unspecified)
active: [6] 26.9 µM | [8] 7.53 µM | [10] 27.9 µM | [14] 27.2 µM | [15] 11.3 µM | [17] 20 µM
inactive: all other assays above

CCOP(=S)(Oc1cnc(C(C)(C)C)nc1)OC(C)C (stereo unspecified)
active: [6] 31.2 µM | [8] 38 µM | [10] 31.3 µM | [11] 30.2 µM | [12] 34.2 µM | [14] 35.5 µM | [16] 39.8 µM | [17] 32 µM | [18] 34.1 µM
not listed: [2] | [9]
inactive: all other assays above

CSC1=N[C@@](C)(c2ccccc2)C(=O)N1Nc1ccccc1
active: [6] 6.26 µM | [10] 5.87 µM | [11] 8.64 µM | [14] 7.26 µM | [18] 2.88 µM
not listed: [1] | [2] | [9]
inactive: all other assays above

CNc1cnn(-c2cccc(C(F)(F)F)c2)c(=O)c1Cl
active: [10] 3.97 µM
not listed: [1] | [3] | [9] | [13]
inactive: all other assays above

CN(C)C(=O)Nc1cccc(C(F)(F)F)c1
active: [16] 39 µM
not listed: [1] | [2] | [4] | [5] | [13]
inactive: all other assays above

S=C1NCCN1
active: [16] 39 µM
not listed: [1] | [3] | [5]
inactive: all other assays above

COc1ccc(C(=CC(=O)N2CCOCC2)c2ccc(Cl)cc2)cc1OC
active: [6] 10.2 µM | [8] 6.59 µM | [10] 13.9 µM | [20] 3.36 µM
not listed: [1] | [2]
inactive: all other assays above
